Data published in PubChem BioAssay.
A number with no mark means an inactive call. For part of these data: Measured potencies and affinities stand elsewhere. Active and inactive are the calls of the source. Unless noted, the rule behind the calls is not given here.

How the values were obtained:
[1] = antimalarial activity against Dd2 strain (AID 2302;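 active = growth inhibition above 50% at the single 2 µM test dose, taken to imply half-maximal potency below 2 µM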;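 note: 0% = DMSO untreated growth and 100% = chloroquine plus artemisinin killed control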); settings: P. falciparum Dd2 in RBCs, LDH growth readout, 72 h; at 2 µM; active compounds read high
[2] = HepG2 cytotoxicity, primary screen, cytotoxicity control for P. falciparum antimalarial project, cell-based, ATP luminescence (AID 2303;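 active = inhibition above 50%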;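 note: 0% = DMSO wells and 100% = digitonin-killed cells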); settings: HepG2 viability, 24-48 h, at 10 µM, active compounds read high
[3] = biological target: L-lactate dehydrogenase (Plasmodium falciparum (isolate CDC / Honduras)) (UniProt Q27743); assay: PfLDH activity inhibition – cell lysate, 3D7 strain, counter-screen for P. falciparum growth inhibition project (AID 2304);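 note: 0% = vehicle and 100% = reference inhibitor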; settings: P. falciparum 3D7 crude extract, LDH APAD/NBT absorbance; at 2 µM; active compounds read high
Sequence of L-lactate dehydrogenase (Plasmodium falciparum (isolate CDC / Honduras)) (Q27743 whole entry, looked up): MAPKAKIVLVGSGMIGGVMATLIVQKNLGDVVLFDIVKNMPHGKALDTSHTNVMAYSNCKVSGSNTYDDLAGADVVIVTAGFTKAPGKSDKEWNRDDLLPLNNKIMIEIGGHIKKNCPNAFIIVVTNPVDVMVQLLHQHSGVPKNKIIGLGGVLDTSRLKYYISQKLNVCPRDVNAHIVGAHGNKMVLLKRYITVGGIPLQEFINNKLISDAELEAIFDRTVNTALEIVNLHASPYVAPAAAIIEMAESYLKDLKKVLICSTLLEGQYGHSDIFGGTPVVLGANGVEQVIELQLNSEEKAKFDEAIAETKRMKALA

[4] = inhibition of 3D7 malaria parasite growth – strain 3D7 (AID 2306);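 note: 0% = DMSO wells and 100% = chloroquine plus artemisinin control wells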; settings: P. falciparum 3D7 erythrocytic growth, LDH absorbance, 72 h; at 2 µM; active compounds read high
[5] = biological target: Calcium-dependent protein kinase 1 (Plasmodium falciparum (isolate 3D7)) (UniProt P62344); assay: PfCDPK1 kinase inhibitors, biochemical, TCAMS library (AID 1159585; cut-off not given, nearly all actives have IC50 up to about 0.98 µM;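 note: inhibitors leave more ATP so luminescence rises with inhibition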); settings: recombinant PfCDPK1, Kinase-Glo ATP depletion luminescence
Sequence of Calcium-dependent protein kinase 1 (Plasmodium falciparum (isolate 3D7)) (P62344 whole entry, looked up): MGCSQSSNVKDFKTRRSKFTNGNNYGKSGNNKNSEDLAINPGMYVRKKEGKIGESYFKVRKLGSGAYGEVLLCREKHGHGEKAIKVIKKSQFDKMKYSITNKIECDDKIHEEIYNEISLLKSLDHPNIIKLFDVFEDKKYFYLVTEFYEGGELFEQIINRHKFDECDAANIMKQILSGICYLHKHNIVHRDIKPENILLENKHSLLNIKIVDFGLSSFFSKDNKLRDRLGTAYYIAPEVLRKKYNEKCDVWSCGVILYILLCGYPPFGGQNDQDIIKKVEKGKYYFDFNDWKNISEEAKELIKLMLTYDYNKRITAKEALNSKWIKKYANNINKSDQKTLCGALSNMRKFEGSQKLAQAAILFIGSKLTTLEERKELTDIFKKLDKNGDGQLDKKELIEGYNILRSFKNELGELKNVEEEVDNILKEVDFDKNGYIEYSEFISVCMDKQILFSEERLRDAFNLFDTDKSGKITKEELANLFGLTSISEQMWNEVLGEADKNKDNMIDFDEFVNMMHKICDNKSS

[6] = biological target: Plasmodium falciparum protein kinase 6 (PK6, PF3D7_1337100) (UniProt Q8IDW1); assay: PfPK6 kinase inhibitors, biochemical, TCAMS library (AID 1159586); settings: recombinant PfPK6, Kinase-Glo ATP depletion luminescence
Sequence of Plasmodium falciparum protein kinase 6 (PK6, PF3D7_1337100) (Q8IDW1 1-305): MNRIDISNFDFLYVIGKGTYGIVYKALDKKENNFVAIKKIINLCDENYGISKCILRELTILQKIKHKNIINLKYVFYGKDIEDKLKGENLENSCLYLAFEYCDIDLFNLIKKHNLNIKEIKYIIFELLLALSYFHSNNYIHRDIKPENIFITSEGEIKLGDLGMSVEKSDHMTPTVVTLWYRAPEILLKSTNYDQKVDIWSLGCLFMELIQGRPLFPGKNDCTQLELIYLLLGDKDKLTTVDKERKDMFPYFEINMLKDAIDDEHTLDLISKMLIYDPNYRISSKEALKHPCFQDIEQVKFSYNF

[7] = biological target: Protein kinase 7 (PK7), Plasmodium falciparum 3D7 (PF3D7_0213400) (UniProt Q7YTF7); assay: inhibition of Plasmodium PK7 catalytic activity – biochemical, TCAMS antimalarial set, Kinase-Glo luminescence (AID 1159587); settings: recombinant PfPK7, Kinase-Glo ATP depletion luminescence
Sequence of Protein kinase 7 (PK7), Plasmodium falciparum 3D7 (PF3D7_0213400) (Q7YTF7 1-343): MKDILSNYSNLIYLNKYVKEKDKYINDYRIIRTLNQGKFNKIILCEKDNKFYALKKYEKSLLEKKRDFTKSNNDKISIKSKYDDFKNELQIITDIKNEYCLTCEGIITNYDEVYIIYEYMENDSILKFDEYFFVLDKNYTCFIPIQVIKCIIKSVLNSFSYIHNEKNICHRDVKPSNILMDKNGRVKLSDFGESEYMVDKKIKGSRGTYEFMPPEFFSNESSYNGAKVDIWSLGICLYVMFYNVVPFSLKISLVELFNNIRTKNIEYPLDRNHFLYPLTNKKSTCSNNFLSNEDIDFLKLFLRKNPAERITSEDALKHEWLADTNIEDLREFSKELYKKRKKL

[8] = biological target: Calcium-dependent protein kinase 4 (Plasmodium falciparum (isolate 3D7)) (UniProt Q8IBS5); assay: PfCDPK4 kinase inhibitors, biochemical, TCAMS library (AID 1159588; cut-off not given, nearly all actives have IC50 up to about 0.91 µM); settings: recombinant PfCDPK4, Kinase-Glo ATP depletion luminescence
Sequence of Calcium-dependent protein kinase 4 (Plasmodium falciparum (isolate 3D7)) (Q8IBS5 whole entry, looked up): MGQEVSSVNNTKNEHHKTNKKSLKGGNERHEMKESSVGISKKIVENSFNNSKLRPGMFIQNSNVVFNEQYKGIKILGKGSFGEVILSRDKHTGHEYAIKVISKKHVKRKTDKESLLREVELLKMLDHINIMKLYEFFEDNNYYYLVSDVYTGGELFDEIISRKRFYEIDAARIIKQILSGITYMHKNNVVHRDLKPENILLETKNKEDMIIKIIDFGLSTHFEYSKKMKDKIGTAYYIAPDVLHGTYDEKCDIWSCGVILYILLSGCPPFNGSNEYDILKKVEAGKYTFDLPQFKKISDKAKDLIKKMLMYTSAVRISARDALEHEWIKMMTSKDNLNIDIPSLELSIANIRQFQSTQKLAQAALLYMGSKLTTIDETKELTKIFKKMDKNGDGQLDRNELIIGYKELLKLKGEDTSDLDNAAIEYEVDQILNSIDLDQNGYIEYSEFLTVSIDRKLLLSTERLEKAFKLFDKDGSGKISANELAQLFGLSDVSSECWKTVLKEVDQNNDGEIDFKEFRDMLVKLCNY

| Structure (SMILES) | growth inhibition [1] | inhibition [2] | inhibition [3] | growth inhibition [4] | outcome [5] | outcome [6] | outcome [7] | outcome [8] |
| --- | --- | --- | --- | --- | --- | --- | --- | --- |
| CCN(CC)CCN(Cc1ccc(-c2ccc(C(F)(F)F)cc2)cc1)C(=O)Cn1c(CCC2CCCCC2)nc(=O)c2ccccc21 | 25% | 32% | 3% | 87% (active) | inactive | inactive | inactive | inactive |
| NC(=O)c1cccc(C(=O)Nc2cccc(-c3cccc(-c4nc5ccccc5[nH]4)c3)c2)c1 | 78% (active) | 32% | 2% | 100% (active) | inactive | inactive | inactive | inactive |
| c1ccc(CNc2cc(-c3ccccn3)nc(-c3ccccn3)n2)cc1 | 89% (active) | 88% (active) | -2% | 84% (active) | inactive | inactive | inactive | inactive |
| CC(C)NC(=O)c1cccc(-c2ccc(OCCN3CCCC3c3cc4ccccc4[nH]3)cc2)c1 (configuration not stated) | 34% | 25% | -2% | 100% (active) | inactive | inactive | inactive | inactive |
| CC(C)NCC(O)Cn1c2ccc(Br)cc2c2cc(Br)ccc21 (configuration not stated) | 100% (active) | 100% (active) | -1% | 99% (active) | inactive | inactive | inactive | inactive |
| Brc1ccccc1CNc1ccnc(NCCn2ccnc2)n1 | 33% | 72% (active) | 4% | 99% (active) | inactive | inactive | inactive | inactive |
| Cc1cc(N2Cc3ccccc3C2)nc(Nc2ccc(S(=O)(=O)N3CCOCC3)cc2)n1 | 85% (active) | 13% | 0% | 101% (active) | inactive | inactive | inactive | inactive |
| O=C(Cn1nc(Br)nc1[N+](=O)[O-])NCC1CCCCC1 | 57% (active) | -8% | -5% | 96% (active) | inactive | inactive | inactive | inactive |
| Cc1nc(-c2nc(NCc3ccc4c(c3)OCO4)ncc2-c2ccsc2)sc1C | 77% (active) | 7% | -6% | 97% (active) | inactive | inactive | inactive | inactive |
| Cc1ncc([N+](=O)[O-])n1CCOC(=O)NC(Nc1ccc(Br)cc1)C(Cl)(Cl)Cl (configuration not stated) | 102% (active) | 0% | 5% | 99% (active) | inactive | inactive | inactive | inactive |
| Cc1cccc2[nH]c(-c3ccc(-c4ccc(NC(=O)N[C@@H]5C[C@H]5c5ccccc5)cc4)cc3)nc12 | 3% | 28% | -5% | 96% (active) | inactive | inactive | inactive | inactive |
| CCCCOc1c(CCNCCCCNCCc2cc(F)c3ccccc3c2OCCCC)cc(F)c2ccccc12 | 78% (active) | 97% (active) | -3% | 96% (active) | inactive | inactive | inactive | inactive |
| Cc1cc(NN=Cc2cccc(Cl)c2)c2ccc(F)cc2n1 | 98% (active) | -2% | -4% | 101% (active) | inactive | inactive | inactive | inactive |
| O=C(C=Cc1ccc(Cl)c(Cl)c1)NCCCCCN1CCC(CCCNC(=O)c2sc3ccccc3c2Cl)CC1 | 40% | 99% (active) | -5% | 93% (active) | inactive | inactive | inactive | inactive |
| Cc1cc(NC(=O)c2cc(S(=O)(=O)N3CCCCC3)ccc2C)no1 | 29% | -7% | -7% | 95% (active) | inactive | inactive | inactive | inactive |
| CCc1ccc(CN2CCC(CNC(=O)c3cc(-c4cccc(C(F)(F)F)c4)cs3)C2)cc1 (configuration not stated) | 48% | 45% | 2% | 97% (active) | inactive | inactive | inactive | inactive |
| CC(=O)NCCNCc1cccc(C(=O)NCc2cccc(C(F)(F)F)c2)c1 | -2% | 1% | 1% | 95% (active) | inactive | inactive | inactive | inactive |
| O=C(Nc1ccc(-c2ccc(-c3nc4ccccc4[nH]3)s2)cc1)Nc1ccc(F)c(F)c1F | 97% (active) | 57% (active) | 5% | 99% (active) | inactive | inactive | inactive | inactive |
| O=C(/C=C/c1ccc(Cl)c(Cl)c1)N1CCC(CCN2CCC(c3c[nH]c4ccccc34)CC2)CC1 | 44% | 56% (active) | -3% | 100% (active) | inactive | inactive | inactive | inactive |
| Cc1nnc2c(NC(=O)NC3CCCC3)cc3ccc(-c4cccc(CN5CCN(C)CC5)c4)cc3n12 | 68% (active) | 54% (active) | 2% | 91% (active) | inactive | inactive | inactive | inactive |

| Structure (SMILES) | growth inhibition [1] | inhibition [2] | inhibition [3] | growth inhibition [4] | outcome [5] | outcome [6] | outcome [7] | outcome [8] |
| --- | --- | --- | --- | --- | --- | --- | --- | --- |
| O=C(Nc1ccc(-c2cccc(-c3nc4ccc(C(F)(F)F)cc4[nH]3)c2)cc1)c1csnn1 | 25% | 42% | -2% | 98% (active) | inactive | inactive | inactive | inactive |
| CCCC(CNCc1ccc(Cl)c(C(F)(F)F)c1)CNc1nc2ccncc2[nH]1 (configuration not stated) | 8% | 26% | -1% | 99% (active) | inactive | inactive | inactive | inactive |
| CC(=O)Nc1ccc2[nH]cc(C3CCN(CC4CCN(C(=O)/C=C/c5ccc(Cl)c(Cl)c5)CC4)CC3)c2n1 | 99% (active) | 21% | -2% | 100% (active) | inactive | inactive | inactive | inactive |
| Cc1nc(C(C)Nc2nncc(-c3ccc(Cl)cc3)n2)cs1 (configuration not stated) | 55% (active) | -15% | -2% | 91% (active) | inactive | inactive | inactive | inactive |
| COC(=O)Cn1c(C2CCN(CC3CCN(C(=O)/C=C/c4ccc(Cl)c(Cl)c4)CC3)CC2)nc2ccccc21 | 2% | 19% | -1% | 86% (active) | inactive | inactive | inactive | inactive |
| COc1ccc(S(=O)(=O)NCCC2CCN(CCCCCNC(=O)C=Cc3ccc(Cl)c(Cl)c3)CC2)cc1 | -2% | 36% | 5% | 87% (active) | inactive | inactive | inactive | inactive |
| O=C(Nc1ccc(Oc2ccccc2)cc1)N[C@H]1CCN(Cc2ccc(OCCCN3CCCCC3)cc2)C1 | 6% | 13% | -6% | 103% (active) | inactive | inactive | inactive | inactive |
| CCC(C)CNC(=O)CN1CN(c2ccccc2)C2(CCN(C(=O)c3ccc(Br)cc3)CC2)C1=O (configuration not stated) | 88% (active) | 10% | -2% | 88% (active) | inactive | inactive | inactive | inactive |
| CN(C(=O)c1snnc1-c1ccccc1)C1CCN(CCCCCNC(=O)/C=C/c2ccc(Cl)c(Cl)c2)CC1 | 58% (active) | 44% | 4% | 96% (active) | inactive | inactive | inactive | inactive |
| CCOC(=O)N[C@@H]1CN[C@@H](C#Cc2cc3c(Nc4ccc(OCc5cccc(F)c5)c(Cl)c4)ncnc3s2)C1 | 13% | 8% | -3% | 86% (active) | inactive | inactive | inactive | inactive |
| CCN(CC)CCOC(=O)c1ccc(NC(=O)c2cc(-c3ccc(C)cc3)nc3ccccc23)cc1 | 12% | 22% | -4% | 97% (active) | inactive | inactive | inactive | inactive |
| COc1ccc(CNCc2cccc(-c3cccc(-c4nc5ccccc5[nH]4)c3)c2)cc1 | 50% (active) | 24% | 1% | 102% (active) | inactive | inactive | inactive | inactive |
| COc1ccc2nccc([C@H](O)CN3CCC(NCc4ccc5c(c4C)OCCO5)CC3)c2n1 | 6% | 26% | 4% | 94% (active) | inactive | inactive | inactive | inactive |
| CC(C)C[C@H](NC(=O)c1ccc(OCCN2CCOCC2)cc1)C(=O)N[C@H](/C=N/NC(=O)OC(C)(C)C)CCc1ccccc1 | 87% (active) | 8% | -4% | 96% (active) | inactive | inactive | inactive | inactive |
| Cc1cc(N[C@@H](CC(C)C)C(=O)NCCOc2ccccc2)nc(Nc2ccccc2)n1 | 9% | 9% | -2% | 93% (active) | inactive | inactive | inactive | inactive |
| CC1(C)N=C(N)N=C(N)N1c1ccccc1 | 1% | 16% | -4% | 98% (active) | inactive | inactive | inactive | inactive |
| O=C(NCCCNc1ccc2ccccc2n1)c1cc2c(Cl)cc(Cl)cc2[nH]1 | 100% (active) | 40% | 4% | 100% (active) | inactive | inactive | inactive | inactive |
| CC(=O)Nc1ncc(C(=O)Nc2cccc(-c3ccc(-c4nc5ccc(F)cc5[nH]4)cc3)c2)s1 | 78% (active) | 18% | 4% | 94% (active) | inactive | inactive | inactive | inactive |
| COc1ccc(/C=C/C(=O)N2CCc3cc4nccc(N5CCN6CCC[C@H]6C5)c4cc32)cc1 | 98% (active) | -3% | -9% | 100% (active) | inactive | inactive | inactive | inactive |
